Reference: the supplement of paper PMC3334620
Over roughly 33,000 sequences, “E-score (-0.5 to 0.5)” has its median near -0.021; the highest 2% begin near 0.32. For the sample, the highest values were picked, then their nearest neighbours and some sequences at random.

molecular target: T1, Zap1 (UniProt P47043); experiment: PBM E-score (8-mer binding enrichment) (E-score (-0.5 to 0.5)); higher = stronger / more preferred TF binding; details: protein concentration: 200 nM; construct: GST-full length
T1 sequence: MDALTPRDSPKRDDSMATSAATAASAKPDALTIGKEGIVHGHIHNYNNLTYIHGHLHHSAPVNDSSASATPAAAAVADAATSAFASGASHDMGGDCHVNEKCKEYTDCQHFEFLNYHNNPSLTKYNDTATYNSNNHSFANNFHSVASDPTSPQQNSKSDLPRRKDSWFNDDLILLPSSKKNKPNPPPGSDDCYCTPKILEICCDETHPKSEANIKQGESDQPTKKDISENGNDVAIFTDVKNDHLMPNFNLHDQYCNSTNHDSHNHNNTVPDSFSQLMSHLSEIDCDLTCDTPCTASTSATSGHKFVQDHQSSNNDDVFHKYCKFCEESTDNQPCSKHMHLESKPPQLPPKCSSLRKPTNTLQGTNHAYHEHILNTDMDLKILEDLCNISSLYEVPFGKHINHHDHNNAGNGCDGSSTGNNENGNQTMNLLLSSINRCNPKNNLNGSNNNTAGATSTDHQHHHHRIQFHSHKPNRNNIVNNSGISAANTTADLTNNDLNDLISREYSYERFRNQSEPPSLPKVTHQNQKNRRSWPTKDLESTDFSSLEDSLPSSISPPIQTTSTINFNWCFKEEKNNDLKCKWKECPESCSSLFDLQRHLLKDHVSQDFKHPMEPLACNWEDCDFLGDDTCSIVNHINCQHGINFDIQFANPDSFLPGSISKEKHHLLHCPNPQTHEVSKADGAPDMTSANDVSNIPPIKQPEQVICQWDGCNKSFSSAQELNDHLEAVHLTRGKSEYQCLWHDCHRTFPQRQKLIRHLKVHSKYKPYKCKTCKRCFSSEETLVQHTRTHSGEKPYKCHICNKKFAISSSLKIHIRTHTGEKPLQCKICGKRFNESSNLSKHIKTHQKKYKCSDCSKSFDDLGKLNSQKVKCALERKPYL
Procedure: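 Universal 'all 10-mer' protein binding microarrays (Agilent AMADID 015681) probed with GST-tagged S. cerevisiae TFs (full-length or DBD) made by in vitro transcription/translation (PURExpress), about 100-200 nM. Bound TF was detected with fluorescent anti-GST. Each ungapped 8-mer (which stands for itself and its reverse complement) is scored by the PBM enrichment score (E-score), a modified Wilcoxon-Mann-Whitney statistic from -0.5 to +0.5, computed with the Universal PBM Analysis Suite. Scale: above 0.35 generally sequence-specific binding.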

| Sequence | PBM E-score |
| --- | --- |
| GTTGTATA | 0.117 |
| AAAGGTCT | 0.238 |
| ATCCTCTA | -0.118 |
| AACAACCA | 0.319 |
| ACCCCTAA | 0.278 |
| ACCCTAAG | 0.457 |
| GGGGTATA | 0.182 |
| AGGTCACC | 0.37 |
| CATCGTTC | -0.015 |
| CGGTCATA | 0.201 |
| AGTTATGC | 0.0469 |
| CAATAACC | 0.468 |
| GTCCTCTA | -0.0992 |
| CACCATAA | 0.0248 |
| GGTATCAC | 0.0481 |
| ACAACTAT | 0.204 |
| CGGTTGAA | 0.221 |
| AGGGGCAG | -0.186 |
| CCCCTAGG | 0.16 |
| ATAACAGC | -0.0193 |
| GCCCTTAA | 0.112 |
| GGTTATTA | 0.438 |
| GCATACCC | 0.344 |
| AGGGGTCC | 0.0654 |
| ATTAACCA | 0.246 |

| Sequence | PBM E-score |
| --- | --- |
| CCCCCCAA | -0.371 |
| AGTACCAC | 0.208 |
| ATTAACAC | 0.172 |
| AGTTATTA | 0.106 |
| ATGGTTGG | -0.0414 |
| CGACAGCG | -0.154 |
| CGTGGTAA | 0.0908 |
| GGGGTCAC | 0.428 |
| GTCTCCCA | -0.252 |
| CACCCGGA | 0.235 |
| ACAAACCG | 0.027 |
| ATCAACGC | -0.0956 |
| ACTCTTGA | -0.00751 |
| ACAGGGTC | 0.315 |
| ACACCCCA | 0.0819 |
| ACCTCGTG | 0.348 |
| CTGAGGTA | 0.275 |
| ATCGCTCA | -0.0114 |
| ACAGCGAC | -0.152 |
| ACGTAACG | -0.248 |
| ACAAGAGA | -0.043 |
| AGCCCTGA | -0.131 |
| GTACCCAA | 0.234 |
| GGAACCTA | 0.146 |
| ACTCACCC | -0.0932 |

| Sequence | PBM E-score |
| --- | --- |
| GCCAACAA | 0.192 |
| AGCCACAG | -0.199 |
| AGTAAGAT | -0.0474 |
| GGTCATTA | 0.321 |
| CGGTCACG | 0.203 |
| CACCTCTA | 0.22 |
| ACCCACCC | 0.373 |
| CTAACCCA | 0.326 |
| TAGTGCCA | -0.18 |
| ACCCTGTC | 0.193 |
| TAACCATA | 0.44 |
| CAAGTGCG | -0.0607 |
| AACCCTGA | 0.461 |
| ACTACCCA | 0.291 |
| ACACAATC | 0.00143 |
| CACTACCA | 0.22 |
| AAAGGGCT | 0.00434 |
| ACAAAGGG | 0.0567 |
| CCAGGTAC | 0.17 |
| CGCGGTTA | 0.452 |
| AAATAACG | 0.042 |
| AAAGGGCA | -0.0435 |
| GGTTACCA | 0.468 |
| CTGGTAAG | 0.055 |
| GCCCAGAA | -0.0621 |

| Sequence | PBM E-score |
| --- | --- |
| ATTTCTGG | 0.0521 |
| GGGGTTAC | 0.464 |
| CACCACAA | 0.147 |
| CATACCCA | 0.221 |
| AAGGGGGA | -0.245 |
| AAGGGTCA | 0.439 |
| ATTCACTA | 0.0664 |
| ACCTGTTG | 0.265 |
| GTCAGAAC | 0.0394 |
| GTCTGGTA | 0.146 |
| ACGGTACT | 0.0886 |
| ACCGCAAG | 0.153 |
| CCACAAGC | 0.0428 |
| GAATGGAC | 0.0207 |
| CGTTGGTC | -0.0765 |
| GCGATGGA | 0.0884 |
| ACTGCACT | -0.149 |
| AGGTAGTA | 0.337 |
| CAGGTGTC | -0.0194 |
| CTAACCAC | 0.325 |
| ACCTGACT | 0.143 |
| AGGGTAGC | 0.313 |
| CTACCCTC | 0.35 |
